We go through eight molecules from PubChem BioAssay (NCATS).

Test [1] addresses Lysosomal acid glucosylceramidase (Homo sapiens) (UniProt P04062). Briefly: Glucocerebrosidase-p2 (AID 348; in the data active means potency below about 10 µM; further: potency means the concentration at half of the fitted maximal effect). The conditions noted are these: purified GBA, blue fluorogenic substrate, 40 min. In outline: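 Compounds titrated from 0.6 nM upwards against 0.2 nM enzyme in pH 5.9 citric acid/KH2PO4, taurocholate, tween-20; blue fluorogenic substrate 80 uM, 40 min room temperature, stopped and read Ex 365/Em 440 for AC50.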

The nature of test [2]: AP1 Signaling Pathway (AID 357; active means well fitted curve in either direction with a large enough effect, not every such curve was filed as active;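 further: ME-180 reporter cells stimulated with EGF at its EC50 level; on the % scale 0 is the no-effect control and ±100 the full control effect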). The settings on record: ME-180 AP-1-bla reporter, EGF-induced, beta-lactamase ratio, 5 h; at 7.69 µM (top of the series) unless noted. Put shortly: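 In this screen, ME-180 cells in Opti-MEM with 0.5% dialyzed FBS received EC50 EGF and compound titrations for 5 h. AP-1 reporter beta-lactamase was detected via CCF4 ratio, giving AC50 for positive and negative modulators.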

Test [3] deals with Cytochrome P450 1A2 (Homo sapiens) (UniProt P05177). Description: p450-cyp1a2 (AID 410; calls by dose curve; further: potency means the concentration at half of the fitted maximal effect). The conditions noted are these: recombinant CYP1A2, luciferin-ME demethylation, luminescence; series mostly up to 57 µM. Put shortly:
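Inhibition was calculated relative to 57 uM furafylline (full inhibition). The reaction used human CYP1A2 at 20nM with Luciferin-ME at its Km, 100uM, driven by an NADPH-regenerating system for 60 min at room temperature.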

The nature of test [4]: NFAT Signaling Pathway (AID 444; active means well fitted curve in either direction with a large enough effect, not every such curve was filed as active;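 further: carbachol stimulus at about its EC50 of 1 µM final; on the % scale 0 is the no-effect control and ±100 the full control effect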). The settings on record: Jurkat NFAT-bla M1, carbachol, beta-lactamase ratio, 5 h; at 7.69 µM (top of the series) unless noted. In outline: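 Jurkat cells carrying an NFAT-driven β-lactamase reporter and co-transfected muscarinic M1 receptor were treated with compound plus carbachol (1 uM final, an EC50 level) for 5 h at 37 °C. CCF4 loading followed for 1 h at RT; 460/530 nm ratio gave %activity.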

Test [5] can be described thus: Stat Signaling Pathway (AID 446; active means well fitted curve in either direction with a large enough effect, not every such curve was filed as active;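 further: ME-180 cervical cancer cells given 40 pM IL-6 alongside compound; SIE-controlled beta-lactamase reporter measured as 460/530 nm FRET emission ratio; on the % scale 0 is the no-effect control and ±100 the full control effect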). The settings on record: ME-180 SIE beta-lactamase reporter, IL-6 stimulated, 5 h; at 7.69 µM (top of the series) unless noted. Put shortly: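 ME-180 cells carrying a SIE-driven beta-lactamase reporter are stimulated with 40 pM IL-6 for 5 h at 37C in the presence of compound. The 460/530 nm FRET substrate ratio is read after 2.5 h at RT. Data are normalised to 300 pM IL-6 and to 125 nM JAK inhibitor controls.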

For test [6], the target named is Glucocorticoid receptor (Homo sapiens) (UniProt P04150). Briefly: GR-EFC Redistribution (AID 451; calls by dose curve; further: potency means the concentration at half of the fitted maximal effect). The settings on record: CHO-K1 GR-EFC translocation, beta-gal luminescence, 2 h. Put shortly:
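CHO-K1 cells stably expressing nuclear-localized β-gal enzyme acceptor and GR fused C-terminally to the enzyme donor fragment; ligand-driven nuclear translocation restores β-gal by complementation. Compounds titrated up to 46 uM final, 2 h at 37 °C; luminescence read.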

In test [7] the target is Mitogen-activated protein kinase 10 (Mus musculus) (UniProt Q61831). Briefly: JNK3 AlphaScreen Assay (AID 530; active means well fitted curve in either direction with a large enough effect, not every such curve was filed as active;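 further: kinase came from lysate of stimulated human HepG2 cells; on the % scale 0 is the no-effect control and ±100 the full control effect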). The conditions noted are these: JNK3 lysate, c-Jun phosphorylation; series mostly up to 57.1 µM. Put shortly: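 JNK3 came from HepG2 lysates pre-activated with IL-1beta and TNF-alpha and phosphorylated biotinylated GST-cJun (1-79) at 10 uM ATP, pH 7.6, room temperature. Compounds were titrated. AlphaScreen signal used anti-phospho-cJun (Ser73) antibody.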
(Bead proximity is the source of the signal in Alpha formats.)

The target of test [8] is 3',5'-cyclic-AMP phosphodiesterase 4B (Homo sapiens) (UniProt Q07343). Description: qHTS Assay for Inhibitors of PDE-IV (AID 607; active means well fitted activation curve with a large enough effect in the main read-out, with a control signal flat, not every such curve was filed as active; further: potency means the concentration at half of the fitted maximal effect). The settings on record: HEK293 ACTOne CNG channel cells, membrane potential fluorescence; series mostly up to 22.9 µM. Put shortly: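 HEK293 ACTOne cells with CNG channel (1000/well), endogenous PDE4; membrane potential dye, compounds up to 22.9 uM final. Fluorescence Ex 535/Em 590; RO 20-1724 (100 uM final) as reference.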
Sequence of 3',5'-cyclic-AMP phosphodiesterase 4B (Homo sapiens) (Q07343 whole entry, looked up): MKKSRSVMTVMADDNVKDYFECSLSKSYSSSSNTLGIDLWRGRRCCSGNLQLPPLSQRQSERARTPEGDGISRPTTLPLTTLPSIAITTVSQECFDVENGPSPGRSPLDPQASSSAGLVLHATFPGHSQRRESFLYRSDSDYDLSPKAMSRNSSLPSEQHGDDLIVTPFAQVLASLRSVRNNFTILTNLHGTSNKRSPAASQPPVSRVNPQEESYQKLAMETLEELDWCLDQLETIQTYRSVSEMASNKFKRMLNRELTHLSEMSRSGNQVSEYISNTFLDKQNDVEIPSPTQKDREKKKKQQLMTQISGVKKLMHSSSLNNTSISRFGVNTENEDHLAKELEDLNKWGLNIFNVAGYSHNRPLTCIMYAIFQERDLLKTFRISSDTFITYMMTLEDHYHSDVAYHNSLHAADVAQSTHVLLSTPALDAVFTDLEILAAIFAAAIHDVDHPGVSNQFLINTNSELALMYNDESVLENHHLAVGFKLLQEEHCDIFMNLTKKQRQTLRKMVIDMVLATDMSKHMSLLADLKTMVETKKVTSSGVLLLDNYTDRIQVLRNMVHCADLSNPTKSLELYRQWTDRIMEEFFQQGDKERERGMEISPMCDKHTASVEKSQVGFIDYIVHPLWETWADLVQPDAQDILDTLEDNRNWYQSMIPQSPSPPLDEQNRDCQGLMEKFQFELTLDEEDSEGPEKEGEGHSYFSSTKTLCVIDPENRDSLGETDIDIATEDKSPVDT
In general terms: qHTS replaces the single test concentration by a dilution series.

Test [9] concerns the target Cytochrome P450 3A4 (Homo sapiens) (UniProt P08684). Description: qHTS Assay for Activators of Cytochrome P450 3A4 (AID 885). Further: nearly all actives have a fitted effect of over 65% in size. The conditions noted are these: recombinant CYP3A4, Luciferin-PPXE luminescence, 60 min; series mostly up to 57.1 µM. Put shortly:
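Human CYP3A4 (20 nM) with Luciferin-PPXE at 25 uM (its KM) in 200 mM KPO4; 10 min compound preincubation, then NADPH regeneration and 60 min reaction at RT. Luciferin read by luminescence; normalized to 57 uM ketoconazole full inhibition.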

Test [10] can be described thus: Primary qHTS for small molecule stabilizers of the endoplasmic reticulum resident proteome: Secreted ER Calcium Modulated Protein (SERCaMP) assay (AID 1508630). Further: on the % scale 0 is the no-effect control and ±100 the full control effect. The settings on record: SH-SY5Y GLuc-SERCaMP (Gaussia luciferase released on ER calcium loss) secretion, thapsigargin, luminescence; series mostly up to 38.4 µM. Put shortly:
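GLuc-SERCaMP-expressing SH-SY5Y cells, pretreated 16 h with compound, are challenged with thapsigargin to empty ER calcium stores; after 4 h, coelenterazine is added directly to the medium and luminescence is imaged.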

Test [11] has as its target Rap guanine nucleotide exchange factor 3 (Homo sapiens) (UniProt O95398). Briefly: Confirmatory qHTS for agonist of cAMP-regulated guanine nucleotide exchange factor 3 (EPAC1) (AID 1645881).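 Further: EPAC1 catalysed release of BODIPY-GDP from Rap1B seen as fluorescence loss; 100% = effect of cAMP agonist control; nearly all actives have a fitted effect of over 75% in size.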 The conditions noted are these: EPAC1 Rap1B BODIPY-GDP exchange fluorescence; series mostly up to 154 µM.
The target in test [12] is Rap guanine nucleotide exchange factor 4 (Homo sapiens) (UniProt Q8WZA2). Description: Confirmatory qHTS for agonist of cAMP-regulated guanine nucleotide exchange factor 4 (EPAC2) (AID 1645884).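 Further: nucleotide exchange releases bodipy-GDP from Rap1 and this lowers its fluorescence; on the % scale 0 is the no-effect control and ±100 the full control effect; nearly all actives have a fitted effect of over 65% in size.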 The conditions noted are these: EPAC2 GEF activity, Rap1B-BODIPY-GDP fluorescence; series mostly up to 154 µM.
For test [13], the target named is Glucocorticoid receptor (Homo sapiens) (UniProt P04150). Description: GR-GFP Redistribution (AID 450;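 active means compounds whose dose series gives a full or clear partial fitted curve of increased nuclear translocation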; further: potency means the concentration at half of the fitted maximal effect). The conditions noted are these: U2OS GR-GFP nuclear translocation, laser cytometry, 2 h.
Sequence of Glucocorticoid receptor (Homo sapiens) (P04150 whole entry, looked up, the tested form may be a part): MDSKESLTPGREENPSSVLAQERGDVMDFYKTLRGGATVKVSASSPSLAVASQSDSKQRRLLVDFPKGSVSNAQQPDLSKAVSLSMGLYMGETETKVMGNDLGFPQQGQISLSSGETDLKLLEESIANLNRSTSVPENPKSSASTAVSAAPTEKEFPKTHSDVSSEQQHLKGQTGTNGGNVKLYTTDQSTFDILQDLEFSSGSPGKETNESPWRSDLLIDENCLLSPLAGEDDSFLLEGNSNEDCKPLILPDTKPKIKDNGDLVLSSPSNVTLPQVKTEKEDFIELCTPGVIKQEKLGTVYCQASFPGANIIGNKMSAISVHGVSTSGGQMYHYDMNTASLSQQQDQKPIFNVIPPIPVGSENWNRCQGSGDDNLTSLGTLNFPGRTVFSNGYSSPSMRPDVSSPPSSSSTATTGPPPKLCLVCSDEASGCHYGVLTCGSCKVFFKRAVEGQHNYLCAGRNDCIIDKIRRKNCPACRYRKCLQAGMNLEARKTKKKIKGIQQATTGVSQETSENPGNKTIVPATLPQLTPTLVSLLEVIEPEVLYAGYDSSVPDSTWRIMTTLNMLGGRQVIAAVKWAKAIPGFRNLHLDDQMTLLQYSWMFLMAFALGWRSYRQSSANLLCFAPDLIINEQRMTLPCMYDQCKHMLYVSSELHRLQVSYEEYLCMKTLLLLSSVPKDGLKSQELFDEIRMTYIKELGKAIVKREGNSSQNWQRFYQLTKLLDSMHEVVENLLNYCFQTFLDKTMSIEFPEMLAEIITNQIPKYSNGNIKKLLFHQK
Test [14] has as its target Dual specificity protein kinase CLK4 (Homo sapiens) (UniProt Q9HAZ1). Briefly: qHTS Assay for Inhibitors of CDC-like Kinase 4 (Kinase-Glo Assay) (AID 1770). Further: on the % scale 0 is the no-effect control and ±100 the full control effect; nearly all actives have a fitted effect of over 65% in size. The settings on record: recombinant Clk4, Kinase-Glo ATP depletion luminescence; series mostly up to 66.7 µM. Put shortly: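 Substrate mix (RS peptide 100 uM, ATP 1 uM) dispensed, compound pinned in, then Clk4 added to 25 nM final. Incubated 4.5 h at RT; Kinase-Glo reagent added, luminescence read after 5 min.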

Test [15] shares this target. Description: qHTS Assay for Inhibitors of CDC-like Kinase 4 (ADP-Glo Assay) (AID 1771). Further: on the % scale 0 is the no-effect control and ±100 the full control effect; nearly all actives have a fitted effect of over 70% in size. The conditions noted are these: recombinant CLK4, ADP-Glo luminescence; series mostly up to 80 µM. Put shortly: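 Kinase reaction: Clk4 at 25 nM, RS repeat peptide substrate at 100 uM, ATP at 1 uM, 1 hr, room temperature. Product ADP detected as luciferase signal via ADP-Glo.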
Test [16] has the same target. Briefly: qHTS Assay for Inhibitors of CDC-like Kinase 4 (ADP-FP Assay) (AID 1795). Further: on the % scale 0 is the no-effect control and ±100 the full control effect; nearly all actives have a fitted effect of over 60% in size. The settings on record: Transcreener ADP fluorescence polarization; series mostly up to 50 µM. In outline: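 Clk4 6.25 nM; RS peptide 100 uM; ATP 1 uM; 25 mM Tris pH 7.5, 10 mM MgCl2; 1 h reaction. ADP detected via antibody/orange tracer FP displacement; TG003 positive control.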
For test [17], the target named is Ubiquitin carboxyl-terminal hydrolase 1 (Homo sapiens) (UniProt O94782). Description: Inhibitors of USP1/UAF1: Pilot qHTS (AID 504865).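 Further: rhodamine fluorescence freed from ubiquitin-rhodamine substrate followed over time; top concentration of the series differs between compounds; on the % scale 0 is the no-effect control and ±100 the full control effect; nearly all actives have a fitted effect of over 35% in size.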 The conditions noted are these: purified USP1/UAF1, Ub-rhodamine cleavage fluorescence; series mostly up to 54.9 µM. In outline: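 In 50mM HEPES pH 7.8 containing 0.5mM EDTA, 1mM TCEP, 0.1 mg/ml BSA and 0.01% Tween-20, 1nM USP1/UAF1 is exposed to compound for 15 min, then Ub-Rho (150nM final) is added and fluorescence is read over time.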
Sequence of Ubiquitin carboxyl-terminal hydrolase 1 (Homo sapiens) (O94782 whole entry, looked up): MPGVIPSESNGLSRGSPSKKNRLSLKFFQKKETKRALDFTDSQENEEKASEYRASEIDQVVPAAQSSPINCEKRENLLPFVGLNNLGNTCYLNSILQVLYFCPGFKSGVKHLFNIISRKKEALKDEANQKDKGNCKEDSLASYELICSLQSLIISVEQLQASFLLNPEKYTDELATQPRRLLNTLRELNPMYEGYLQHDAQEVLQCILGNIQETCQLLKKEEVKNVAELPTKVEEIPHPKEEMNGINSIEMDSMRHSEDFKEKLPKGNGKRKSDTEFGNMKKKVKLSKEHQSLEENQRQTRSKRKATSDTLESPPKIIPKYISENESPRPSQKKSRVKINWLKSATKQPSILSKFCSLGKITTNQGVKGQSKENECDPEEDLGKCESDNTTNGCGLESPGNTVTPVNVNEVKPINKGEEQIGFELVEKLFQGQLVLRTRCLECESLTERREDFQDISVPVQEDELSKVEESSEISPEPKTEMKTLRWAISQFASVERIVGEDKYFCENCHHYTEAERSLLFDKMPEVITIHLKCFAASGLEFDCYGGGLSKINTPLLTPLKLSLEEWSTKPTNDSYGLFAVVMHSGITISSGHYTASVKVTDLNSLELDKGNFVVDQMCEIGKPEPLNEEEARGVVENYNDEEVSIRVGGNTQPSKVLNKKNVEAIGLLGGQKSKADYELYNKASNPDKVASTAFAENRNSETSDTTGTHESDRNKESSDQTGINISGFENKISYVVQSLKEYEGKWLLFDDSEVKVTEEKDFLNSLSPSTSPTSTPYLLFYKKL

Test [18] addresses Cytochrome P450 3A4 (Homo sapiens) (UniProt P08684). Description: qHTS Assay for Inhibitors and Substrates of Cytochrome P450 3A4 (AID 884). Further: potency means the concentration at half of the fitted maximal effect; nearly all actives have a fitted effect of over 50% in size. The conditions noted are these: recombinant CYP3A4, Luciferin-PPXE luminescence; series mostly up to 57.1 µM. In outline:
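20 nM human CYP3A4 with 25 uM Luciferin-PPXE (at KM) in 200 mM KPO4, preincubated 10 min with compound; NADPH regeneration started a 60 min RT reaction. Luciferin detected by luminescence, normalized to 57 uM ketoconazole as full inhibition.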

A number with no mark means an inactive call. Results filed as inconclusive are left out. Activity calls are given as the source filed them. Unless noted, the call rests on the fitted dose curve; in most records, active means well fitted curve in the direction sought with a large enough effect; inconclusive means small, poorly fitted or top-dose-only effect, or another doubt; inactive means no such curve, though single readings can be large; an effect the other way counts as inactive or inconclusive.

Sequence of Dual specificity protein kinase CLK4 (Homo sapiens) (Q9HAZ1 whole entry, looked up): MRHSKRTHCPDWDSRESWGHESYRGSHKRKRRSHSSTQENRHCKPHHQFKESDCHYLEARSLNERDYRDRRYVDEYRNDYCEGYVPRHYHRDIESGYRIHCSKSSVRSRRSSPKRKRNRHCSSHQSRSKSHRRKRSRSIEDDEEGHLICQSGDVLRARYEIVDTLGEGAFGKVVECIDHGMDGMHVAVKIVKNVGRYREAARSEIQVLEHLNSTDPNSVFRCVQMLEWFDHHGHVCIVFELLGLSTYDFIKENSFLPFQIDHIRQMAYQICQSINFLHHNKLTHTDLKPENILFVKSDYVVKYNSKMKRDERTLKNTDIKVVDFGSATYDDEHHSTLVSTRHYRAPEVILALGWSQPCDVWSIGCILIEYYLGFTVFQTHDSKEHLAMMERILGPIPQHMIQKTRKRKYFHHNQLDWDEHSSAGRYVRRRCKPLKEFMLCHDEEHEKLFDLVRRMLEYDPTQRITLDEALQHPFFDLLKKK
Sequence of Rap guanine nucleotide exchange factor 3 (Homo sapiens) (O95398 whole entry, looked up): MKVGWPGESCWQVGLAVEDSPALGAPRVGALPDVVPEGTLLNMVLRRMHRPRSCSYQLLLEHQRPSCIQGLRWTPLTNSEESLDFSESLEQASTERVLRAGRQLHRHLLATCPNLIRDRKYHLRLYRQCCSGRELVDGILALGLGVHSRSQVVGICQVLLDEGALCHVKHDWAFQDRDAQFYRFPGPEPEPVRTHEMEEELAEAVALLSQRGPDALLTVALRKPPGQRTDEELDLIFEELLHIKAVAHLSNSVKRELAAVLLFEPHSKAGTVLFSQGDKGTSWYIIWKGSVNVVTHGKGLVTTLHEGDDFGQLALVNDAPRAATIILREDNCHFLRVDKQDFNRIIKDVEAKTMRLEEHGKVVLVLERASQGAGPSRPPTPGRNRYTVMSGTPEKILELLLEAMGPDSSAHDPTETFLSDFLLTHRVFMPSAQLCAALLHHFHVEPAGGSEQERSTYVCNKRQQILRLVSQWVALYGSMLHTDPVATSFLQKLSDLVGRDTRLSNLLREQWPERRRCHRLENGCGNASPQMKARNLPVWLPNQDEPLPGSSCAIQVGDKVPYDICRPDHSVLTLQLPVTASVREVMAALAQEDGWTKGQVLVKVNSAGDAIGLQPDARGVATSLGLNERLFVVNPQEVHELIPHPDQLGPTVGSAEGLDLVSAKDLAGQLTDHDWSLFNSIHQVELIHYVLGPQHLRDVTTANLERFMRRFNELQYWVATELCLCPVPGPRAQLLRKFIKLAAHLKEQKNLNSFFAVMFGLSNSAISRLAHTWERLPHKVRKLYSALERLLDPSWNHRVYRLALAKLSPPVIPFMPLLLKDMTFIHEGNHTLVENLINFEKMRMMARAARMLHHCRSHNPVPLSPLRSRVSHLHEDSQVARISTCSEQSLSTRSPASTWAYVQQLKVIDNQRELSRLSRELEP
Sequence of Lysosomal acid glucosylceramidase (Homo sapiens) (P04062 whole entry, looked up): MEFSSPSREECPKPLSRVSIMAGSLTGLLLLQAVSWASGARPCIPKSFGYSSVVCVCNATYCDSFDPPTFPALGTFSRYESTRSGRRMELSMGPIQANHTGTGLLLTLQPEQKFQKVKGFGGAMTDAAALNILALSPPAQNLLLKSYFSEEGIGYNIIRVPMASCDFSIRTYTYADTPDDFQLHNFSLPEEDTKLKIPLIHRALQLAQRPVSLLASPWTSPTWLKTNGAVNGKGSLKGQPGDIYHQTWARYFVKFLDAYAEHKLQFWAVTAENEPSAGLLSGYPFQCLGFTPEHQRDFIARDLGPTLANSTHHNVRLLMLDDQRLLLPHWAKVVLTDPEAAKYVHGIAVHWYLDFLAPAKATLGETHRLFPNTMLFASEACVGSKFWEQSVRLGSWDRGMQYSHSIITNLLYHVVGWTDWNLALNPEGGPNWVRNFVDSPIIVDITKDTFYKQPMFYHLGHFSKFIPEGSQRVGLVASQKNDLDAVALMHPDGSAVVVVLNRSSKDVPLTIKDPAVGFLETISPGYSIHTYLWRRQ
Sequence of Cytochrome P450 1A2 (Homo sapiens) (P05177 whole entry, looked up): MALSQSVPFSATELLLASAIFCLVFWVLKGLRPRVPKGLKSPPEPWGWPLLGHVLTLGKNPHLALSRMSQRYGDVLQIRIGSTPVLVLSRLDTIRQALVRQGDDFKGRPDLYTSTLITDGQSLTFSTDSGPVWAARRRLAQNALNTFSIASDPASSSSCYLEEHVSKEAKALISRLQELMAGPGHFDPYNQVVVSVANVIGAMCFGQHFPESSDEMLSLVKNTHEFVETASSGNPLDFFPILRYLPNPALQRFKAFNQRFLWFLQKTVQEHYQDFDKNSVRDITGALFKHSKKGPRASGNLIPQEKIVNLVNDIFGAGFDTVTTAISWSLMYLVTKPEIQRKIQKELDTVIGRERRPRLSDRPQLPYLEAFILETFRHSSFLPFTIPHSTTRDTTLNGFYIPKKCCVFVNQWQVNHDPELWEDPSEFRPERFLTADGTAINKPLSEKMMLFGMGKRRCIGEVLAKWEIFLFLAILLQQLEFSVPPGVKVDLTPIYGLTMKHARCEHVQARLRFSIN

For `COc1ccc(C(=O)N2CCC3(CCN(Cc4cc(C(F)(F)F)cc(C(F)(F)F)c4)CC3)CC2)cc1`, the Potency in test [1] was > 11.4 µM; in [6], > 46 µM. Moreover, the activity change, negative = inhibition in test [2] is 7.47%; in [4], 19.2%. In addition, the Potency result in [3], in test [7], in test [8], in [9], in [11] and in test [12] was “inactive” throughout. The activity, negative = inhibition in test [5] was -6.24%. The result in test [10] was inactive.
In the case of `COc1ccc(-n2c(=O)c(CCc3ccccc3)nc3cncnc32)cc1`, the Potency is > 11.4 µM in [1], 25.1 µM (active) in test [3], > 9.22 µM in [13] and > 46 µM in test [6]. The activity change, negative = inhibition in test [2] was -15.2%; in test [4] it was -3.92%. In test [5], the activity, negative = inhibition is -3.17%. The Potency result in test [7], in test [14], in [15], in test [16] and in test [17] was “inactive” throughout. Moreover, in test [10], the outcome was inactive.
Take `O=C(CCCCCN1C(=O)c2cccc3cccc(c23)C1=O)NO`: the outcome in test [10] was inactive.
For `O=C(c1csnn1)N1CCC2(CC1)CN(c1cccc(-c3ccccc3)c1)C2`, the activity change, negative = inhibition in test [2] was -15.1%; in test [4], -11.3%. Moreover, the Potency in test [6] was > 46 µM. The Potency result in [7], in test [8], in test [9], in [11] and in test [12] was “inactive” each time. The outcome in test [10] was inactive.
With `COc1ncc2ncc(=O)n(C3CC3)c2n1`, the Potency in test [1] is > 11.4 µM; in [3], 10 µM (active); in [13], > 9.22 µM; in test [6], > 46 µM; in test [8], 1.58 µM (active). For the same molecule, the activity change, negative = inhibition in test [2] was -1.23%; in test [4], -8.58%. Moreover, the activity, negative = inhibition in test [5] was 6.59%. Besides, the Potency result in [7], in test [14], in [15], in [16] and in test [17] was “inactive” throughout. The outcome in test [10] was inactive.
On to `CN(C)C(=O)c1ccc(-c2nccc(N(C)Cc3ccco3)n2)cc1`, for which the Potency in test [1] was > 11.4 µM; in test [3], 12.6 µM (active); in [13], > 46 µM; in [6] it was > 46 µM. The results for the activity change, negative = inhibition in test [2] and in test [4] were -6.22% and -2.09%, respectively. For the same molecule, the activity, negative = inhibition in [5] is 4.76%. In addition, the Potency entry in test [7], in [8], in test [14], in test [15], in test [16] and in [17] was “inactive” throughout. In [10], the outcome was inactive.
Consider `COc1ccc(C(=O)N2CCC[C@@]3(CCN(Cc4cc(C(F)(F)F)cc(C(F)(F)F)c4)C3)C2)cc1`, for which the Potency in test [1] is > 11.4 µM; in test [6] it was > 46 µM; in test [18] it was 3.16 µM (active). Further, the activity change, negative = inhibition in [2] was 16.8%; in test [4], -5.26%. The Potency entry in [3], in test [7], in test [8], in test [9], in test [11] and in [12] was “inactive” in each case. The activity, negative = inhibition in test [5] was -1.38%. In addition, the result in test [10] was inactive.
For `COc1cccc(-c2nc(NCc3ccc(OC)cc3OC)c3ccccc3n2)c1`, the activity change, negative = inhibition in test [2] was -5.61%; in test [4], -23.1%. In addition, in test [5], the activity, negative = inhibition is -8.78%. For the same molecule, the Potency in test [13] and in test [6] was > 46 µM each time. The Potency entry in test [7], in test [14], in test [15], in test [16], in test [11] and in [12] was “inactive” throughout. Moreover, the result in test [10] was inactive.
